According to PubChem BioAssay AID1159580 (chemical genetic matrix, 2015):
Screen size: about 5,500 compounds; about 2,000 (36%) were called active. Inconclusive results (about 18%) are left out. No stated cut-off is given here; in the data, active means normalized growth mostly below about 0.91 (no sharp cut-off); inconclusive means no clear call, values can overlap the other calls; inactive means mostly above about 0.92. The list shows a part of the results.

Experiment: chemical genetic growth profiling, strain panel (AID 1159580);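 further: tested at 20 µM; growth read once vehicle control cultures reached saturation at 30 °C; 1 = growth at the plate median or of vehicle wells; lower values mean less growth of the strain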
Conditions: growth OD

Measured: normalized growth

O=C1CC2OCC=C3CN4CC[C@]56c7ccccc7N1C5[C@H]2[C@H]3CC46 (some centres not stated)
inactive: S. cerevisiae deletion strains, locus YJR075W, strain HOC1, active compounds read low 1.01 | S. cerevisiae deletion strains, locus YKL009W, strain mrt4, active compounds read low 1 | S. cerevisiae deletion strains, locus YKL068W, active compounds read low 1 | S. cerevisiae deletion strains, locus YKL085W, strain MDH1 (second series), active compounds read low 1 | S. cerevisiae deletion strains, locus YKL085W, strain MDH1, active compounds read low 1 | S. cerevisiae deletion strains, locus YKL160W, strain elf1, active compounds read low 1.03 | S. cerevisiae deletion strains, locus YKL190W, strain CNB1, active compounds read low 1.01 | S. cerevisiae deletion strains, locus YKR001C, strain vps1, active compounds read low 0.996 | S. cerevisiae deletion strains, locus YKR026C, strain gcn3, active compounds read low 1.04 | S. cerevisiae deletion strains, locus YKR091W, strain srl3, active compounds read low 1.01 | S. cerevisiae deletion strains, locus YLL001W, strain dnm1, active compounds read low 1.03 | S. cerevisiae deletion strains, locus YLL026W, active compounds read low 1.01 | S. cerevisiae deletion strains, locus YLL041C, strain sdh2, active compounds read low 1.02 | S. cerevisiae deletion strains, locus YLR027C, strain aat2, active compounds read low 1.03 | S. cerevisiae deletion strains, locus YLR039C, strain RIC1, active compounds read low 1.03 | S. cerevisiae deletion strains, locus YLR058C, strain SHM2, active compounds read low 1.02 | S. cerevisiae deletion strains, locus YLR102C, strain apc9, active compounds read low 1 | S. cerevisiae deletion strains, locus YLR113W, strain HOG1, active compounds read low 0.938 | S. cerevisiae deletion strains, locus YLR221C, strain rsa3, active compounds read low 1.02 | S. cerevisiae deletion strains, locus YLR258W, strain gsy2, active compounds read low 1.03 | S. cerevisiae deletion strains, locus YLR262C, strain YPT6 (second series), active compounds read low 1.05 | S. cerevisiae deletion strains, locus YLR262C, strain YPT6, active compounds read low 1.1 | S. cerevisiae deletion strains, locus YLR268W, strain sec22, active compounds read low 0.994 | S. cerevisiae deletion strains, locus YLR320W, strain mms22, active compounds read low 1.03 | S. cerevisiae deletion strains, locus YLR330W, strain CHS5, active compounds read low 1.01 | S. cerevisiae deletion strains, locus YLR342W, strain FKS1 (second series), active compounds read low 0.999 | S. cerevisiae deletion strains, locus YLR342W, strain FKS1, active compounds read low 1.01 | S. cerevisiae deletion strains, locus YLR357W, strain rsc2, active compounds read low 1.03 | S. cerevisiae deletion strains, locus YLR370C, strain arc18, active compounds read low 1.03 | S. cerevisiae deletion strains, locus YLR371W, strain rom2, active compounds read low 0.993 | S. cerevisiae deletion strains, locus YLR384C, strain iki3, active compounds read low 1.03 | S. cerevisiae deletion strains, locus YLR418C, strain cdc73, active compounds read low 0.961 | S. cerevisiae deletion strains, locus YML016C, strain PPZ1, active compounds read low 1.01 | S. cerevisiae deletion strains, locus YML032C, strain rad52, active compounds read low 0.995 | S. cerevisiae deletion strains, locus YML120C, strain ndi1, active compounds read low 1.02 | S. cerevisiae deletion strains, locus YML124C, strain tub3, active compounds read low 0.999 | S. cerevisiae deletion strains, locus YMR058W, strain fet3, active compounds read low 1.02 | S. cerevisiae deletion strains, locus YMR078C, strain ctf18, active compounds read low 0.998 | S. cerevisiae deletion strains, locus YMR125W, strain sto1, active compounds read low 1.02 | S. cerevisiae deletion strains, locus YMR129W, active compounds read low 1.03 | S. cerevisiae deletion strains, locus YMR205C, strain PFK2, active compounds read low 1.05 | S. cerevisiae deletion strains, locus YMR223W, strain ubp8, active compounds read low 0.989 | S. cerevisiae deletion strains, locus YMR231W, strain pep5, active compounds read low 1.03 | S. cerevisiae deletion strains, locus YMR263W, strain SAP30, active compounds read low 1.01 | S. cerevisiae deletion strains, locus YMR307W, strain GAS1, active compounds read low 0.979 | S. cerevisiae deletion strains, locus YNL067W, strain RPL9B, active compounds read low 1.01 | S. cerevisiae deletion strains, locus YNL071W, strain lat1, active compounds read low 1.01 | S. cerevisiae deletion strains, locus YNL128W, strain TEP1, active compounds read low 1.01 | S. cerevisiae deletion strains, locus YNL153C, strain GIM3, active compounds read low 1.02 | S. cerevisiae deletion strains, locus YNL183C, strain NPR1, active compounds read low 0.933 | S. cerevisiae deletion strains, locus YNL209W, strain ssb2, active compounds read low 1.02 | S. cerevisiae deletion strains, locus YNL233W, strain BNI4, active compounds read low 1.01 | S. cerevisiae deletion strains, locus YNL248C, strain rpa49, active compounds read low 1.04 | S. cerevisiae deletion strains, locus YNL250W, strain rad50, active compounds read low 1 | S. cerevisiae deletion strains, locus YNL271C, strain bni1, active compounds read low 0.997 | S. cerevisiae deletion strains, locus YNL298W, strain CLA4, active compounds read low 0.993 | S. cerevisiae deletion strains, locus YNL307C, strain MCK1, active compounds read low 0.994 | S. cerevisiae deletion strains, locus YNL322C, strain KRE1 (second series), active compounds read low 1.03 | S. cerevisiae deletion strains, locus YNL322C, strain KRE1, active compounds read low 1.01 | S. cerevisiae deletion strains, locus YNR049C, strain mso1, active compounds read low 1.01 | S. cerevisiae deletion strains, locus YNR052C, strain pop2, active compounds read low 0.997 | S. cerevisiae deletion strains, locus YOL006C, strain TOP1, active compounds read low 1.03 | S. cerevisiae deletion strains, locus YOL012C, strain htz1 1.63 | S. cerevisiae deletion strains, locus YOL147C, strain pex11, active compounds read low 0.995 | S. cerevisiae deletion strains, locus YOR001W, strain rrp6, active compounds read low 1.04 | S. cerevisiae deletion strains, locus YOR061W, strain CKA2, active compounds read low 1.01 | S. cerevisiae deletion strains, locus YOR069W, strain VPS5, active compounds read low 1.01 | S. cerevisiae deletion strains, locus YOR070C, strain gyp1, active compounds read low 1.01 | S. cerevisiae deletion strains, locus YOR080W, strain dia2, active compounds read low 1.04 | S. cerevisiae deletion strains, locus YOR083W, strain WHI5, active compounds read low 1.02 | S. cerevisiae deletion strains, locus YOR106W, strain vam3, active compounds read low 1.04 | S. cerevisiae deletion strains, locus YOR136W, strain idh2, active compounds read low 0.985 | S. cerevisiae deletion strains, locus YOR144C, strain elg1, active compounds read low 1 | S. cerevisiae deletion strains, locus YOR184W, strain ser1, active compounds read low 0.979 | S. cerevisiae deletion strains, locus YOR231W, strain MKK1, active compounds read low 0.955 | S. cerevisiae deletion strains, locus YOR265W, strain rbl2, active compounds read low 1.03 | S. cerevisiae deletion strains, locus YOR270C, strain vph1, active compounds read low 1.05 | S. cerevisiae deletion strains, locus YOR290C, strain snf2, active compounds read low 1.02 | S. cerevisiae deletion strains, locus YOR316C, strain cot1, active compounds read low 1 | S. cerevisiae deletion strains, locus YPL051W, strain arl3, active compounds read low 1.03 | S. cerevisiae deletion strains, locus YPL055C, strain LGE1, active compounds read low 1.03 | S. cerevisiae deletion strains, locus YPL078C, strain atp4, active compounds read low 1.02 | S. cerevisiae deletion strains, locus YPL106C, strain sse1, active compounds read low 1.03 | S. cerevisiae deletion strains, locus YPL240C, strain hsp82, active compounds read low 1.03 | S. cerevisiae deletion strains, locus YPL241C, strain CIN2, active compounds read low 0.978 | S. cerevisiae deletion strains, locus YPL256C, strain CLN2, active compounds read low 0.951 | S. cerevisiae deletion strains, locus YPR119W, strain clb2, active compounds read low 0.995 | S. cerevisiae deletion strains, locus YPR141C, strain kar3, active compounds read low 1 | S. cerevisiae deletion strains, locus YPR163C, strain tif3, active compounds read low 0.996 | S. cerevisiae deletion strains, locus YPR167C, strain met16, active compounds read low 1.01 | S. cerevisiae deletion strains, strain wtn01, active compounds read low 0.993 | S. cerevisiae strains, strain wild type, active compounds read low 1.01
